Data from PubChem BioAssay (EPA / NIEHS).
“And” between values parts separate entries of the source, which are not always exact repeats. Identical values can stand only once. Where a structure was tested more than once in an assay, its records may differ in their call. The source made the active and inactive calls. How the source made its calls: active means hit-call score of the fitted dose curve at least 0.9, where 1 is the maximum; inactive means score below 0.9.

Test: APR_HepG2_p53Act_24hr: Apredica 24-hour HepG2 Assay for p53 Activation (AID 2282913);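 further: p53 protein immunofluorescence averaged per cell in HepG2 with Hoechst nuclei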
Details: high-content imaging, actives raise or lower the signal
Method in brief: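 Human HepG2 liver cells; 24 hr cpd treatment, 0.39–200 uM, 0.5% DMSO final. Fixed in 3.7% formaldehyde, permeabilized with 0.5% Triton X-100, stained with anti-p53/Cy5 plus Hoechst 33342. Six images per well at 20x; gain or loss vs DMSO.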

Row | SMILES | AC50 | outcome
1 | CC/C(=C(\c1ccccc1)c1ccc(OCCN(C)C)cc1)c1ccccc1 | 16.1 µM (active) and 11.3 µM (active) | 
2 | C[C@]12CC[C@@H]3c4ccc(O)cc4CC[C@H]3[C@@H]1CC[C@@H]2O | 25.1 µM (active) | 
3 | C#C[C@]1(O)CC[C@H]2[C@@H]3CCc4cc(O)ccc4[C@H]3CC[C@@]21C | 87.5 µM (active) | 
4 | O=C(c1ccc(OCCN2CCCCC2)cc1)c1c(-c2ccc(O)cc2)sc2cc(O)ccc12 |  | inactive

Test: APR_HepG2_CellCycleArrest_72hr: Apredica 72-hour HepG2 Assay for Cell Cycle Arrest (AID 2282914)
Details: high-content imaging, actives raise or lower the signal
Method in brief: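 Read-out is Hoechst-stained nuclear DNA content measured by automated fluorescence imaging (20x, six images per well), fitted in both directions relative to DMSO. Human HepG2 liver cells received 0.39–200 uM compound for 72 hr at 0.5% v/v DMSO.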

Row | SMILES | AC50 | outcome
5 | CC/C(=C(\c1ccccc1)c1ccc(OCCN(C)C)cc1)c1ccccc1 | 29.4 µM (active) | inactive
6 | C[C@]12CC[C@@H]3c4ccc(O)cc4CC[C@H]3[C@@H]1CC[C@@H]2O |  | inactive
7 | C#C[C@]1(O)CC[C@H]2[C@@H]3CCc4cc(O)ccc4[C@H]3CC[C@@]21C | 27.9 µM (active) | 
8 | O=C(c1ccc(OCCN2CCCCC2)cc1)c1c(-c2ccc(O)cc2)sc2cc(O)ccc12 |  | inactive
